# According to PubChem BioAssay AID492992 (Johns Hopkins Ion Channel Center, 2010):
# The whole screen tested about 4,900 compounds, of which about 2,100 (43%) were called active.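 The calls were made as follows: active = thallium signal inhibited by more than 5 SD of the compound-free buffer control wells, on both duplicate plates; inactive = the rest.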 The set was probably picked from earlier hits. These entries were drawn from the full list.
# Molecular target: Potassium channel subfamily K member 9 (Homo sapiens) (UniProt Q9NPC2)
# Experiment: blockers of human TASK-3 (KCNK9) channel – HEK293 cells, thallium flux, duplicate, confirmation (AID 492992);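 as to inhibition: 0% = assay buffer control wells without compound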
# Conditions: FluxOR thallium flux fluorescence, at 10 µM; active compounds read high
# Chain of Potassium channel subfamily K member 9 (Homo sapiens) (Q9NPC2 whole entry, looked up): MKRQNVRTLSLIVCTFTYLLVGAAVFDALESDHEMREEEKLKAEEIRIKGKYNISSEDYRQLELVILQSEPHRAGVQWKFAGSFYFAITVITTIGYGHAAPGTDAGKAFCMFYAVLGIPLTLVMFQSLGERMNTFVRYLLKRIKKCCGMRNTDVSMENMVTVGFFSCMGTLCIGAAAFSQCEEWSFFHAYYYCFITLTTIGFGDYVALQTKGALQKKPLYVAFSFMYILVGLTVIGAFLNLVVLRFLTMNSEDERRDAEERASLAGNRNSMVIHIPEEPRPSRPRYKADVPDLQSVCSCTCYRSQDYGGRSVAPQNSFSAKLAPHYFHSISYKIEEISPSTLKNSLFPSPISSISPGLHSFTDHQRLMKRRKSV
row,Compound,inhibition
1,CN(C)c1ccc(C(CNC(=O)c2ccc(F)cc2)c2c[nH]c3ccccc23)cc1 (stereo not given),inactive
2,O=C1c2ccccc2C2=Nc3ccccc3SC(c3ccccc3F)C12 (stereo not given),50% (active)
3,O=C1CC(c2ccccc2)=NN1c1ccc([N+](=O)[O-])cc1,inactive
4,O=C1N=C2SCCN2/C1=C\c1c(Cl)cccc1Cl,inactive
5,COC(=O)c1cc(NC2c3ccccc3C(=O)N2c2ccc(Cl)cn2)cc(C(=O)OC)c1 (stereo not given),29.5% (active)
6,COc1cccc(CN(C)C(=O)CC23CC4CC(CC(C4)C2)C3)c1OC,inactive
7,O=C(/C=C/NNC(=O)c1cccc(Br)c1)c1ccccc1,60% (active)
8,O=C(Nc1ccc(Br)c2cccnc12)c1ccc(Cn2cc([N+](=O)[O-])cn2)o1,inactive
9,CC1(C)CC(=O)CC2(C1)NCC(c1ccccc1Cl)c1c2[nH]c2ccccc12 (stereo not given),66.5% (active)
10,COc1ccc2c(c1)C(c1cccs1)=NNC(c1cccnc1)=N2,43% (active)
11,O=S(=O)(c1ccc(F)cc1)N1CCN(Cc2ccccc2C(F)(F)F)CC1,inactive
12,CCCCN(Cc1ccccc1)C(=O)C1CCN(Cc2sccc2C)CC1,inactive
13,CC1CCN(C(=S)c2ccc(-c3ccc(Cl)cc3Cl)o2)CC1,inactive
14,COc1ccc(C2Nc3ccccc3C(=O)N2Cc2ccccc2)cc1Cn1nnc2ccccc21 (stereo not given),inactive
15,Cc1ccc(C2=Nc3c(ccc4ccccc34)C(c3ccncc3)=NN2)cc1,68.5% (active)
16,COCCN(C(=S)Nc1cccc(Cl)c1C)C(C)c1ccco1 (stereo not given),inactive
17,CCCC1=Nc2cc(C(=O)NCc3ccco3)ccc2Sc2ccccc21,31.5% (active)
18,COc1ccc(CCNc2ncnc3c2nnn3Cc2ccccc2)cc1,inactive
19,Oc1ccc(/C=N/Nc2nc(-c3ccccc3F)nc3ccccc23)c(O)c1,inactive
20,COc1ccc(-c2oc(/N=C/N3CCCC3)c(C#N)c2-c2ccc(OC)cc2)cc1,inactive
21,O=C(Cn1cc(C(=O)c2cccs2)c2ccccc21)NCc1cccs1,39% (active)
22,O=C(NNc1ccccc1Cl)C(O)(c1cccc(C(F)(F)F)c1)c1cccc(C(F)(F)F)c1,44% (active)

row,Compound,inhibition
1,Cc1ccc(Cn2ccc(NC(=O)c3cc(C(C)C)on3)n2)cc1,inactive
2,CCOC(=O)C1(CCOc2ccccc2)CCN(Cc2cc(OC)c(O)cc2Cl)CC1,inactive
3,O=C(NC(=S)Nc1ccccc1C(=O)O)c1ccc(-c2ccc(Br)cc2)o1,inactive
4,COc1cc(NC(=S)NCCSc2ccc(C)cc2)cc(OC)c1,27% (active)
5,COc1cc(C(CCN2CCN(c3ccccc3)CC2)c2c(OC)cc(OC)c3ccc(=O)oc23)cc(OC)c1OC (stereo not given),inactive
6,O=C(C[C@H]1C(=O)N(c2ccc(F)c(F)c2)C[C@@H]1Cc1ccccc1)Nc1ccccc1,39% (active)
7,Cc1ccc(CN2CCN(/N=C/c3ccco3)CC2)c(C)c1,inactive
8,CC(C)C(=O)Nc1cccc(NC(=S)NC(=O)C(c2ccccc2)c2ccccc2)c1,52% (active)
9,O=C(Nc1cc(Cl)cc(Cl)c1)C(NCCCO)c1ccccc1 (stereo not given),inactive
10,Cc1cc2ccccn2c1C(=O)c1cccc(F)c1,inactive
11,Cc1csc(Nc2ccc(Cl)cc2)[n+]1-c1ccc(Cl)cc1,inactive
12,C=CCOc1ccc(/C=N/NC(=O)C(C)Sc2ccccn2)cc1OCC (stereo not given),46.5% (active)
13,O=C(Cc1ccccc1)n1nc(-c2ccccc2)nc1NCc1ccco1,inactive
14,O=C(NCc1ccco1)c1ccc(NS(=O)(=O)c2cccc([N+](=O)[O-])c2)cc1,inactive
15,Cc1cccc(NC(=O)c2sc3nc4c(c(-c5ccco5)c3c2N)CCC4)c1,58.5% (active)
16,COc1cc(C2CC(=O)N3CN(Cc4ccccc4)CSC3=C2C#N)ccc1OCc1ccccc1 (stereo not given),inactive
17,CCc1ccccc1NC(=O)/C(=C/c1ccccc1)c1ccccc1,37.5% (active)
18,CCCN1C(=O)C(Cc2nc3ccccc3c(=O)n2-c2ccccc2)c2cc(C)ccc21 (stereo not given),47% (active)
19,COc1ccc(/C=C2\CCc3ccccc3C2=O)c(OC)c1OC,inactive
20,C=CCc1cc(S(=O)(=O)c2ccc(O)c(CC=C)c2)ccc1O,69% (active)
21,O=C(NCCc1ccccc1)c1ccc2c(c1)N(Cc1ccccc1)CCS2,inactive
22,COc1ccc(Nc2ncnc3sc(-c4ccccc4)cc23)c(OC)c1,33.5% (active)

row,Compound,inhibition
1,CC(C)CC(COCc1ccc(Cl)cc1)N1CCN(C(=O)c2ccc(C(F)(F)F)cc2)CCC1=O (stereo not given),39.5% (active)
2,Cc1cccc2cc(CN(Cc3nnnn3Cc3ccccc3)C3CCCC3)c(=O)[nH]c12,27% (active)
3,COc1ccc([N+](=O)[O-])cc1-c1nc2ccccc2nc1-c1ccccc1,inactive
4,COc1cc(Cl)c(C)cc1NC(=O)CSc1nnc(-c2ccco2)n1CC(C)C,41.5% (active)
5,CCn1cnc2scc(-c3ccc(C)c(C)c3)c2c1=O,inactive
6,COc1ccc(OC)c(-c2csc(-c3cccs3)n2)c1,inactive
7,O=C(CSCc1ccc(Cl)cc1)N1CCN(Cc2ccc3c(c2)OCO3)CC1,inactive
8,CCCCOC(=O)CCCc1ccc([N+](=O)[O-])cc1[N+](=O)[O-],inactive
9,O=C(Nc1ccc(Cl)c(Cl)c1)N1CC=C(c2ccccc2)CC1,30% (active)
10,COc1ccccc1N1CCN(c2ncnc3sc(C)c(-c4ccccc4)c23)CC1,56% (active)
11,CC(Oc1ccc2ccccc2c1)C(=O)NNC(=S)NC(=O)c1ccco1 (stereo not given),inactive
12,COc1ccc(C2CC(c3cccs3)=NN2c2ccccc2)cc1 (stereo not given),50% (active)
13,Cc1nn(CC(=O)Nc2nc3ccccc3s2)c(C)c1[N+](=O)[O-],48% (active)
14,CCOc1ccccc1NC(=O)C1CCCN(S(=O)(=O)c2ccccc2)C1 (stereo not given),inactive
15,Cc1ccc(C(=O)c2c(NC(=O)c3ccccc3)sc(C)c2C)cc1,inactive
16,Clc1ccc(COn2c(-c3ccc(Cl)cc3Cl)nc3ncccc32)cc1,41% (active)
17,O=C1/C(=C/c2ccc(F)cc2)SC(=S)N1NS(=O)(=O)c1ccccc1,inactive
18,CCN(CC)S(=O)(=O)c1ccc(N(C)Cc2ccc(C(F)(F)F)cc2)nc1,inactive
19,Cc1ccc(NC2CCCN(C(=O)CCC3(C)CC3)C2)cc1C (stereo not given),inactive
20,COC(=O)c1sc(-c2ccc(C(C)(C)C)cc2)cc1NC(=O)/C=C/C(=O)O,inactive
21,COc1cccc(-c2cc3nc4c(c(N5CCC6(CC5)OCCO6)n3n2)CCCC4)c1,inactive
